Where “and” joins values, the source holds several entries; their conditions need not be identical. Identical values can stand only once. Inconclusive results are not listed. A structure can be active in one record and inactive in another. Calls of active or inactive are those of the source. The call rests on the fitted dose curve; in most records, active means well fitted curve in the direction sought with a large enough effect in the repeat runs; inconclusive means weak or mixed curves; inactive means no such curve, though single readings can be large; an effect the other way counts as inactive or inconclusive.
How the values were obtained:
[1] = molecular target: Cytochrome P450 2C19 (Homo sapiens) (UniProt P33261); assay: Cytochrome P450 Family 2 Subfamily C Member 19 (CYP2C19) small molecule antagonists: luciferase reporter qHTS assay (AID 1671197); further: nearly all actives have a fitted effect of over 65% in size
Chain of Cytochrome P450 2C19 (Homo sapiens) (P33261 whole entry, looked up): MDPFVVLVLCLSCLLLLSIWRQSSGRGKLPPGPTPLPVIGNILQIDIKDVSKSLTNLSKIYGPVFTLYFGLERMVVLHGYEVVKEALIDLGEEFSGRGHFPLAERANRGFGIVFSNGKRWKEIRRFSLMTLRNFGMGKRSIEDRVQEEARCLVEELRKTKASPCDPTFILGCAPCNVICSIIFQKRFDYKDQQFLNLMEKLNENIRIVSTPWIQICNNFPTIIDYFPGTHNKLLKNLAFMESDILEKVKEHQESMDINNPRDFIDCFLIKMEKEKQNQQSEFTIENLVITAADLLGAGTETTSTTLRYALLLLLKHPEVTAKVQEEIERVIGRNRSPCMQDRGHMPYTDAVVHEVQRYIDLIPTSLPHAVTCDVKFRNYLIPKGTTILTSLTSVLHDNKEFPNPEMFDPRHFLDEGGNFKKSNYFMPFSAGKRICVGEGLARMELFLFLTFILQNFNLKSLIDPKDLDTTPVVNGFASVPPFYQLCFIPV
Procedure, shortened: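 Quantitative high-throughput screen of the Tox21 library using CYP2C19 with proluciferin substrate. Reaction: NADPH regeneration, 37C, 1 h, after 10 min compound preincubation at room temperature. Readout: luminescence.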

[2] = molecular target: Cytochrome P450 2C9 (Homo sapiens) (UniProt P11712); assay: Cytochrome P450 Family 2 Subfamily C Member 9 (CYP2C9) small molecule antagonists: luciferase reporter qHTS assay (AID 1671198); further: nearly all actives have a fitted effect of over 50% in size
Chain of Cytochrome P450 2C9 (Homo sapiens) (P11712 whole entry, looked up): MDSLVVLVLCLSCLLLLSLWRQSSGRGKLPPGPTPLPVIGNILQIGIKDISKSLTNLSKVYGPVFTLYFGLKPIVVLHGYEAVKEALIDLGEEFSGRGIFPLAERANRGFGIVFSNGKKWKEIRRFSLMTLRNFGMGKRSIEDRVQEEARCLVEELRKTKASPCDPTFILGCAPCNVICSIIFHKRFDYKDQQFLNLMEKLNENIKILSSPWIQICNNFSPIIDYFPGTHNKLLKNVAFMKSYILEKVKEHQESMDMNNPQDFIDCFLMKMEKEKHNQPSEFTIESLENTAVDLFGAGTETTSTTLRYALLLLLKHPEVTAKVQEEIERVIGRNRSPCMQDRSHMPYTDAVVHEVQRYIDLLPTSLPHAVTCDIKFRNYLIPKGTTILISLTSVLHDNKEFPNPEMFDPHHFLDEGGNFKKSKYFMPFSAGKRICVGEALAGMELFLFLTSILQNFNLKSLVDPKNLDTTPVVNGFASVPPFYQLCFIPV
Procedure, shortened: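 P450-Glo proluciferin substrate with CYP2C9 enzyme; 10 min RT preincubation, then NADPH regeneration 1 h at 37C; luciferin detection reagent 20 min RT, luminescence in relative luminescence units.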

[3] = molecular target: Cytochrome P450 1A2 (Homo sapiens) (UniProt P05177); assay: Cytochrome P450 Family 1 Subfamily A Member 2 (CYP1A2) small molecule antagonists: luciferase reporter qHTS assay (AID 1671199); further: nearly all actives have a fitted effect of over 50% in size
Chain of Cytochrome P450 1A2 (Homo sapiens) (P05177 whole entry, looked up): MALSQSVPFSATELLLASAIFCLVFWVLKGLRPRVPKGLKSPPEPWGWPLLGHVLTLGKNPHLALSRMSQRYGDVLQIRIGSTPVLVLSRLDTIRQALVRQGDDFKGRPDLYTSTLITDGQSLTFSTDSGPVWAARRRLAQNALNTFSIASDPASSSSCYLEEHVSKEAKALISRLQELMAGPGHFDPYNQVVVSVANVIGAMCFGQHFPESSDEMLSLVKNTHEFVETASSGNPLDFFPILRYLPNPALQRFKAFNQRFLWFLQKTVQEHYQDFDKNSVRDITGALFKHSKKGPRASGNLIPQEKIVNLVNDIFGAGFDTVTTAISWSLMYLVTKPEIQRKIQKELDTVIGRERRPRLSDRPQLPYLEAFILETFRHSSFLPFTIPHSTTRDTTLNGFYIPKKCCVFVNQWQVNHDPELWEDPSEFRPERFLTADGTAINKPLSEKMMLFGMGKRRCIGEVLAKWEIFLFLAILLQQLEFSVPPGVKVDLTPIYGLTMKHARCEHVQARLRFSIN
Procedure, shortened: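 Human CYP1A2 activity measured with a P450-Glo proluciferin substrate; compounds in DMSO preincubated 10 min at room temperature with enzyme-substrate mix, then NADPH regeneration system added for 1 h. Luciferin detection reagent, 20 min, luminescence read.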

[4] = molecular target: Voltage-gated inwardly rectifying potassium channel KCNH2 (Homo sapiens) (UniProt Q12809); assay: Human Ether-a-go-go-Related Gene (hERG) channel small molecule antagonists: fluorescence cell-based qHTS assay (AID 1671200); further: nearly all actives have a fitted effect of over 50% in size
Chain of Voltage-gated inwardly rectifying potassium channel KCNH2 (Homo sapiens) (Q12809 whole entry, looked up): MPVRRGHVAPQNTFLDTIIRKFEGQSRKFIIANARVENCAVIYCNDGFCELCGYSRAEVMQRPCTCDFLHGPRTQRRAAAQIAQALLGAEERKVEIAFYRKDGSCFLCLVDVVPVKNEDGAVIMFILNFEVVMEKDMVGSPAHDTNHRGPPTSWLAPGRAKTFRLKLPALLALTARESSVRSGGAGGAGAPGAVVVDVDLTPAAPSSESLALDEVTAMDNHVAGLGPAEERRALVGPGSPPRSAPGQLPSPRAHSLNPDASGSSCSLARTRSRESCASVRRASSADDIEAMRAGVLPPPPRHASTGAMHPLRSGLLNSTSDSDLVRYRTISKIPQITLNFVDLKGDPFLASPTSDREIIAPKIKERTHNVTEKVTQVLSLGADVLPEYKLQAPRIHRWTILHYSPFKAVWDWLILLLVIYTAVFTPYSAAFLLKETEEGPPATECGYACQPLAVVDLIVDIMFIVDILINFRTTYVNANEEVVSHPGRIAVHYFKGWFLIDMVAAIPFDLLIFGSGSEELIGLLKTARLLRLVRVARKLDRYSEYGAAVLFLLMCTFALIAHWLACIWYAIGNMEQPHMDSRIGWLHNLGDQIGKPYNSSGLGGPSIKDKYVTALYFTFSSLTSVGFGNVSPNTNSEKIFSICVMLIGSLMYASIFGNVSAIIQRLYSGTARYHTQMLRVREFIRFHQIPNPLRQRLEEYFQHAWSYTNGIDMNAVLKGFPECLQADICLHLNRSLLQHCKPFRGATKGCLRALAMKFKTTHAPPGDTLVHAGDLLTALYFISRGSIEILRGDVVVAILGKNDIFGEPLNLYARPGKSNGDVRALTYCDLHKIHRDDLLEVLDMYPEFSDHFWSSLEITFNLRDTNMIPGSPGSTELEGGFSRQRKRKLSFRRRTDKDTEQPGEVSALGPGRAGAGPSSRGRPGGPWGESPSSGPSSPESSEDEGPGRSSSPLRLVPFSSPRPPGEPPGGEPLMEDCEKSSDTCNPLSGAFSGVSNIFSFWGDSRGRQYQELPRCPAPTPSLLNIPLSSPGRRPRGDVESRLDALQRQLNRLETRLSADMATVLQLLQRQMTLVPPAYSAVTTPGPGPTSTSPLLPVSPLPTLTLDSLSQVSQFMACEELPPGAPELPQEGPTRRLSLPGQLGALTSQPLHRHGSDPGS
Procedure, shortened: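 Kinetic two-minute fluorescence traces, sampled at 1 s, were collected following thallium stimulus of U2OS cells (1000 per well) that had been cultured overnight at 37 C and loaded with FluxOR II.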

[5] = molecular target: Cytochrome P450 3A4 (Homo sapiens) (UniProt P08684); assay: Cytochrome P450 Family 3 Subfamily A Member 4 (CYP3A4) small molecule antagonists: luciferase reporter qHTS assay (AID 1671201); further: nearly all actives have a fitted effect of over 50% in size
Chain of Cytochrome P450 3A4 (Homo sapiens) (P08684 whole entry, looked up): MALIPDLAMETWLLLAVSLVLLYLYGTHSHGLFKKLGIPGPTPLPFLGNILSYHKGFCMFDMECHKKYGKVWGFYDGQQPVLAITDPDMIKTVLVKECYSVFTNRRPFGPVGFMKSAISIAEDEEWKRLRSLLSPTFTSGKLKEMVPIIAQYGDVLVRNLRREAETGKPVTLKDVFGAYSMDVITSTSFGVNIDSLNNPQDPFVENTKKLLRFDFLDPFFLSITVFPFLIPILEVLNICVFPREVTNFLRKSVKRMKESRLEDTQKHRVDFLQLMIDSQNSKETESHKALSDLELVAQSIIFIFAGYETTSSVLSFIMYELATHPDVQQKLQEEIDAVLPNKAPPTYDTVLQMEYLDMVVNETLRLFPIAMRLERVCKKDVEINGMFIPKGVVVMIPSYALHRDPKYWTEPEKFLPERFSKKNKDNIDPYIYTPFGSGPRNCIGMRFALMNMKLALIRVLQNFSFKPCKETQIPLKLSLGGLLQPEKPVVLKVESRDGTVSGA
Procedure, shortened: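 Proluciferin-to-luciferin conversion by CYP3A4, NADPH-regenerated, 1 h RT; luminescence read as RLU. Ketoconazole as control.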
Potency means the concentration at half of the fitted maximal effect.

SMILES | Potency [1] | Potency [2] | Potency [3] | Potency [4] | Potency [5]
CCOC(=O)O[C@]1(C(=O)OCCl)CC[C@H]2[C@@H]3CCC4=CC(=O)C=C[C@]4(C)[C@H]3[C@@H](O)C[C@@]21C | inactive | inactive | inactive | inactive | 
Nc1nc2ccccc2n1Cc1ccc(F)cc1 | 15.5 µM (active) | inactive | 24.5 µM (active) |  | 
Cc1cc(O)c(Cl)c(C)c1Cl | 56.4 µM (active) | inactive | 17.8 µM (active) | inactive | 
COCCCC/C(=N\OCCN)c1ccc(C(F)(F)F)cc1 | 0.692 µM (active) | 3.89 µM (active) | 0.204 µM (active) |  | 
Nc1c(Cl)cc(Cl)cc1Cl | inactive | inactive | 15.7 µM (active) | inactive | 
CCCCC(CC)CN=C(N)NC(N)=NCCCCCCN=C(N)NC(N)=NCC(CC)CCCC (stereo not drawn) | 17.4 µM (active) | 17.4 µM (active) | 32.3 µM (active) | inactive | 
CCC(CN)=C(c1ccccc1)c1ccccc1 | 4.36 µM (active) | 15.5 µM (active) |  |  | 
OCc1c[nH]c2ccccc12 | 2.52 µM (active) | 7.52 µM (active) | 29.1 µM (active) | inactive | 
CCCCCCC[N+](CC)(CC)CCCCc1ccc(Cl)cc1 | inactive | inactive | inactive |  | 
O=C(NO)C1(NS(=O)(=O)c2ccc(Oc3ccc(F)cc3)cc2)CCOCC1 | 71 µM (active) | 56.4 µM (active) | inactive | inactive | 
Cc1cccc(N(C)C(=S)Oc2ccc3c(c2)C2CCC3C2)c1 (stereo not drawn) | 1.74 µM (active) | 15.5 µM (active) | 9.11 µM (active) | inactive | 
CC1=C(C(=O)OC(C)C)C(c2cccc([N+](=O)[O-])c2)C(C(=O)OC2CN(C(c3ccccc3)c3ccccc3)C2)=C(N)N1 (stereo not drawn) | 1.74 µM (active) | 1.38 µM (active) |  |  | 
Cc1cccc(CN2CCN(C(c3ccccc3)c3ccc(Cl)cc3)CC2)c1 (stereo not drawn) | 8.71 µM (active) | 13.8 µM (active) | inactive | 2.39 µM (active) | 
CCCC1O[C@@H]2C[C@H]3[C@@H]4CCC5=CC(=O)C=C[C@]5(C)[C@H]4[C@@H](O)C[C@]3(C)[C@]2(C(=O)CO)O1 (stereo partly drawn) | 39.9 µM (active) and inactive | 39.9 µM (active) and 35.6 µM (active) | inactive | inactive | 
Nc1cc(C(F)(F)F)ccc1S | 2.19 µM (active) | 2.19 µM (active) | 12.3 µM (active) | inactive | 
CCCC(=O)OC[C@@H](OC(=O)CCC)[C@@H](OC(=O)CCC)[C@H](Cn1c2nc(=O)[nH]c(=O)c-2nc2cc(C)c(C)cc21)OC(=O)CCC | 8.71 µM (active) | 13.8 µM (active) | inactive |  | 
CC(C)(C)CC(C)(C)c1ccc(O)c(Cc2ccc(Cl)cc2Cl)c1 | 1.74 µM (active) | 5.49 µM (active) | 15.5 µM (active) | inactive | 
CC(C)n1nc(-c2cc3cc(O)ccc3[nH]2)c2c(N)ncnc21 | 0.49 µM (active) | 2.45 µM (active) | 3.63 µM (active) | inactive | 
CN(C/C=C/C#CC(C)(C)C)Cc1cccc2ccccc12 | 17.4 µM (active) | 15.5 µM (active) | 17.4 µM (active) |  | 

SMILES | Potency [1] | Potency [2] | Potency [3] | Potency [4] | Potency [5]
CC[C@H](c1ccc(O)cc1)[C@@H](CC)c1ccc(O)cc1 | 79.6 µM (active) and inactive | 39.9 µM (active) and 30.9 µM (active) | inactive | inactive | 
OCCN1CCN(CC/C=C2/c3ccccc3Sc3ccc(C(F)(F)F)cc32)CC1 | 34.7 µM (active) | inactive | 19.5 µM (active) | 2.13 µM (active) | 
COC(=O)C1=C(C)NC(C)=C(C(=O)OCCc2ccc(N3CCN(C(c4ccccc4)c4ccccc4)CC3)cc2)C1c1cccc([N+](=O)[O-])c1 (stereo not drawn) | 7.76 µM (active) | 0.436 µM (active) | 14.4 µM (active) | inactive | 
O=C(N/N=C/c1ccccc1O)c1ccncc1 | 4.9 µM (active) | 2.19 µM (active) | 0.575 µM (active) | inactive | 
N/C(=N\N=C\c1ccc(Cl)cc1)N/N=C/c1ccc(Cl)cc1 | 2.19 µM (active) | 13.8 µM (active) | 3.63 µM (active) | 2.39 µM (active) | 
CCN(C(=O)N(CC)c1ccccc1)c1ccccc1 | 7.96 µM (active) | 7.1 µM (active) | inactive | inactive | 
CCCCCCCCOc1ccccc1C(=O)Nc1ccc(C(=O)OCC[N+](C)(CC)CC)cc1 | 3.89 µM (active) | 4.36 µM (active) | inactive |  | 
Oc1ccc2c(c1)-c1ccccc1C2 | 39.9 µM (active) | 39.9 µM (active) | 5.03 µM (active) | inactive | 
ON=C1CCCC1 | 32.8 µM (active) | 41.3 µM (active) | 36.8 µM (active) | inactive | 
Cn1cc(C(=O)[C@@H]2CCc3nc[nH]c3C2)c2ccccc21 | 8.71 µM (active) | inactive | 17.4 µM (active) |  | 
CCCCCCCCOC(=O)c1ccc(O)cc1 | 22.4 µM (active) and 10 µM (active) | 31.6 µM (active) and 35.6 µM (active) | 19.9 µM (active) and 12.6 µM (active) | inactive | 
Cc1ccc(-n2nc(C(C)(C)C)cc2NC(=O)Nc2ccc(OCCN3CCOCC3)c3ccccc23)cc1 | 3.89 µM (active) | 6.92 µM (active) |  |  | 
Fc1ccc([C@@H]2CCNC[C@H]2COc2ccc3c(c2)OCO3)cc1 | inactive | inactive | 12.9 µM (active) |  | 
O=C(NOCC1CC1)c1ccc(F)c(F)c1Nc1ccc(I)cc1Cl | 0.246 µM (active) | 0.55 µM (active) | 15.5 µM (active) | inactive | 
CC(=O)S[C@@H]1CC2=CC(=O)CC[C@]2(C)[C@H]2CC[C@@]3(C)[C@@H](CC[C@@]34CCC(=O)O4)[C@H]12 | 6.33 µM (active) |  |  |  | 
O=C1Cc2cc(CCN3CCN(c4nsc5ccccc45)CC3)c(Cl)cc2N1 | 21.9 µM (active) | 27.5 µM (active) |  |  | 
N=C1C=CC(=C(c2ccc(N)cc2)c2ccc(N)cc2)C=C1 | 39.9 µM (active) | 39.9 µM (active) | 35.6 µM (active) | inactive | 12.6 µM (active)
CCOC(=O)/C=C(C)/C=C/C=C(C)/C=C/c1c(C)cc(OC)c(C)c1C | 11 µM (active) | 6.17 µM (active) | 24.5 µM (active) | inactive | 
O=c1[nH]sc2cc(Cl)ccc12 | inactive | 13.8 µM (active) | 24.5 µM (active) | inactive | 

SMILES | Potency [1] | Potency [2] | Potency [3] | Potency [4] | Potency [5]
CC[C@@]1(O)C(=O)OCc2c1cc1n(c2=O)Cc2cc3c(CN(C)C)c(O)ccc3nc2-1 | inactive | inactive | inactive | inactive | 
CC(=O)OCC(C)OC(C)=O (stereo not drawn) | inactive | inactive | inactive | inactive | inactive
C[n+]1ccn(Cc2ccccc2)c1 | inactive | inactive | inactive | inactive | inactive
O=c1[nH]sc2ccccc12 | inactive | 31.7 µM (active) | 31.7 µM (active) | 49 µM (active) | 39.9 µM (active)
CC(C)CCCCCCCCCCCCCCC(=O)O | inactive | inactive | inactive | inactive | inactive
Cc1cc(O)c2ccccc2c1O | 11 µM (active) | 12.3 µM (active) | 1.23 µM (active) | 3.38 µM (active) | 
O=C(Nc1cccc([N+](=O)[O-])c1)c1cc2ccccc2cc1O | 79.6 µM (active) | 17.8 µM (active) | 3.56 µM (active) | inactive | 
Nc1c2ccccc2nc2ccccc12 | inactive | inactive | 1.25 µM (active) and 2.45 µM (active) | inactive | inactive
CCCCCCCC[N+](CCCCCCCC)(CCCCCCCC)CCCCCCCC | 22.4 µM (active) | 35.5 µM (active) | 70.9 µM (active) | 0.69 µM (active) | 1.59 µM (active)
C[C@H]1[C@H]2CC[C@H]3[C@@H]4CC=C5C[C@@H](N(C)C)CC[C@]5(C)[C@H]4CC[C@]23CN1C | inactive | inactive | inactive | inactive | 
Cc1cc2c(cc1C(F)(F)F)N(C(=O)Nc1ccc(Oc3cccnc3C)nc1)CC2 | 28.7 µM (active) | 11.4 µM (active) | 72.1 µM (active) | inactive | 20.3 µM (active)
CCOC(=O)c1nc(C(Cl)(Cl)Cl)n(-c2ccc(Cl)cc2Cl)n1 | 5.03 µM (active) | 3.17 µM (active) | inactive | 49 µM (active) | inactive
C[C@]12CCC(=O)C=C1CC[C@@H]1[C@@H]2[C@@H](O)C[C@@]2(C)[C@H]1CC[C@]2(O)C(=O)COC(=O)CCC(=O)O | inactive | inactive | inactive | inactive | inactive
CCCCCCCC[P+](CCCCCCCC)(CCCCCCCC)CCCCCCCC | 7.06 µM (active) | 22.3 µM (active) | 39.7 µM (active) | 0.154 µM (active) | 0.445 µM (active)
CCCCCCCCn1sc(Cl)c(Cl)c1=O | 6.33 µM (active) | 3.17 µM (active) | 11.2 µM (active) | 12.3 µM (active) | 20 µM (active)
C/C(=C(/OCCOc1ccc(Cl)cc1)c1ccc(Cl)cc1Cl)n1ccnc1 | 0.776 µM (active) | 0.871 µM (active) | 2.29 µM (active) | 6.74 µM (active) | 
Oc1cccc(-c2c3nc(c(-c4cccc(O)c4)c4ccc([nH]4)c(-c4cccc(O)c4)c4nc(c(-c5cccc(O)c5)c5ccc2[nH]5)CC4)C=C3)c1 | 38.9 µM (active) | 13.8 µM (active) | inactive | inactive | 
CC(C)(C)C1CCC(CC2=C(O)c3ccccc3C(=O)C2=O)CC1 (stereo not drawn) | inactive | 1.95 µM (active) | inactive | inactive | inactive
O=C(Nc1cccc(C(F)(F)F)c1)c1cc(Br)cc(Br)c1O | 56.4 µM (active) | 14.2 µM (active) | 56.4 µM (active) | inactive | 22.4 µM (active)

Reference: PubChem BioAssay (Tox21)
